According to PubChem BioAssay (NCI):
The panel holds about 79,000 compounds, 15% with a hit somewhere; the sample as a whole holds those more often. Values without a mark were called inactive. Calls of active or inactive are those of the source. Cut-off read from the data, not from the text of the source: active = growth inhibition above about 70%; inactive = the rest.

Legend:
[1] = NCI Yeast Anticancer Drug Screen. Data for the rad50 strain (AID 155);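 note: 0% = growth of vehicle-only cultures of the same strain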; conditions: S. cerevisiae rad50 strain growth inhibition, stronger effect = higher value
Outline: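 Yeast carrying a defined DNA repair defect were exposed to test compounds, and growth was compared with vehicle-treated controls to give percent inhibition.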

[2] = NCI Yeast Anticancer Drug Screen. Data for the mec2-1 strain (AID 157); conditions: S. cerevisiae mec2-1 strain, stronger effect = higher value
Outline: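 mec2-1 yeast strain, carrying an alteration in DNA damage repair or cell cycle control, was exposed to compounds; growth inhibition was measured relative to vehicle-treated controls.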

[3] = NCI Yeast Anticancer Drug Screen. Data for the sgs1 mgt1 strain (AID 161);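 note: 0% = growth of cultures given vehicle only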; conditions: S. cerevisiae sgs1 mgt1 strain, stronger effect = higher value
Outline: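 Percent growth inhibition was derived by comparing compound-exposed mutant yeast with vehicle-exposed cultures. The strain carries alterations in DNA damage repair.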

[4] = NCI Yeast Anticancer Drug Screen. Data for the cln2 rad14 strain (AID 165);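 note: 0% = growth equal to vehicle treated cultures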; conditions: S. cerevisiae cln2 rad14 strain, stronger effect = higher value
Outline: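 Yeast carrying cln2 and rad14 alterations (cell cycle control and DNA damage repair) were exposed to compounds. Growth inhibition was measured against vehicle-treated controls.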

[5] = NCI Yeast Anticancer Drug Screen. Data for the bub3 strain (AID 167); conditions: S. cerevisiae bub3 mutant strain, stronger effect = higher value
Outline: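 Compounds were applied to a genetically altered yeast strain carrying a cell-cycle control defect. Growth inhibition was scored against vehicle-treated controls.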

[6] = NCI Yeast Anticancer Drug Screen. Data for the mlh1 rad18 strain (AID 175); conditions: S. cerevisiae mlh1 rad18 strain growth inhibition, stronger effect = higher value
Outline: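 Growth inhibition of the yeast strain was measured after compound exposure and expressed relative to vehicle-treated controls. The strain carries defined defects in DNA damage repair.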

[7] = at 5.0 µM (retest, dose inferred, filed as 0.5)
[8] = at 50.0 µM (retest, dose inferred, filed as 5.0)

For Cc1ccccc1C(=O)C(C)c1ccccc1 (stereo not given), the growth inhibition [1, 7] was -19%, the growth inhibition [1, 8] was -6% and the growth inhibition ([1]; at 50.0 µM) was 6.35%. For the same compound, the growth inhibition [2, 7] was -8%, the growth inhibition [2, 8] was -4% and the growth inhibition ([2]; at 50.0 µM) was 9.25%. It also gave a growth inhibition [3, 7] of -2%, a growth inhibition [3, 8] of -7% and a growth inhibition ([3]; at 50.0 µM) of 12.5%. The growth inhibition [4, 7] was -35%, the growth inhibition [4, 8] was -5% and the growth inhibition ([4]; at 50.0 µM) was 44.4%. The growth inhibition [5, 7] was -8%, the growth inhibition [5, 8] was 3% and the growth inhibition ([5]; at 50.0 µM) was 4.5%. It also gave a growth inhibition [6, 7] of -24%, a growth inhibition [6, 8] of 4% and a growth inhibition ([6]; at 50.0 µM) of -9.2%.

With Nc1cc(Cl)c2c(c1)Cc1ccccc1-2 the growth inhibition [1, 7] was 3%, the growth inhibition [1, 8] was 96% (active) and the growth inhibition ([1]; at 50.0 µM) was 76.8% (active). The growth inhibition [2, 7] was 2%, the growth inhibition [2, 8] was 95% (active) and the growth inhibition ([2]; at 50.0 µM) was 9.45%. The growth inhibition [3, 7] was 7%, the growth inhibition [3, 8] was 96% (active) and the growth inhibition ([3]; at 50.0 µM) was 84.8% (active). The growth inhibition [4, 7] was -7%, the growth inhibition [4, 8] was 94% (active) and the growth inhibition ([4]; at 50.0 µM) was -22.4%. For the same compound, the growth inhibition [5, 7] was -6%, the growth inhibition [5, 8] was 94% (active) and the growth inhibition ([5]; at 50.0 µM) was 70.8% (active). The growth inhibition [6, 7] was 0%, the growth inhibition [6, 8] was 94% (active) and the growth inhibition ([6]; at 50.0 µM) was 86.8% (active).

In the case of COC(=O)Oc1nn(C(=O)OC)c(=O)c2ccccc12, the growth inhibition [1, 7] is reported as -18%, the growth inhibition [1, 8] is reported as 87% (active) and the growth inhibition ([1]; at 50.0 µM) is reported as 90.9% (active). It also gave a growth inhibition [2, 7] of -3%, a growth inhibition [2, 8] of 45% and a growth inhibition ([2]; at 50.0 µM) of 24.2%. It also gave a growth inhibition [3, 7] of -17%, a growth inhibition [3, 8] of 43% and a growth inhibition ([3]; at 50.0 µM) of 44.4%. For the same compound, the growth inhibition [4, 7] was 7%, the growth inhibition [4, 8] was 66% and the growth inhibition ([4]; at 50.0 µM) was 99.6% (active). For the same compound, the growth inhibition [5, 7] was 5%, the growth inhibition [5, 8] was 58% and the growth inhibition ([5]; at 50.0 µM) was 99.5% (active). For the same compound, the growth inhibition [6, 7] was -12%, the growth inhibition [6, 8] was 54% and the growth inhibition ([6]; at 50.0 µM) was 86.5% (active).

Work on CCC/C(=N\O)S(=O)(=O)c1ccc(NN=O)nc1 yielded a growth inhibition [1, 7] of -18%, a growth inhibition [1, 8] of -11% and a growth inhibition ([1]; at 50.0 µM) of -22.1%. It also gave a growth inhibition [2, 7] of -20%, a growth inhibition [2, 8] of 1% and a growth inhibition ([2]; at 50.0 µM) of -26.8%. For the same compound, the growth inhibition [3, 7] was 3%, the growth inhibition [3, 8] was -11% and the growth inhibition ([3]; at 50.0 µM) was -36.1%. For the same compound, the growth inhibition [4, 7] was -31%, the growth inhibition [4, 8] was -13% and the growth inhibition ([4]; at 50.0 µM) was 34.5%. For the same compound, the growth inhibition [5, 7] was -33%, the growth inhibition [5, 8] was -18% and the growth inhibition ([5]; at 50.0 µM) was -4.4%. It also gave a growth inhibition [6, 7] of -33%, a growth inhibition [6, 8] of -21% and a growth inhibition ([6]; at 50.0 µM) of -28%.

With COc1cc(O)c2c(c1)C(=O)C1=C(C2=O)[C@@H](C)OC(C)[C@H]1O (stereo not given in full) the growth inhibition [1, 7] was 8%, the growth inhibition [1, 8] was 96% (active) and the growth inhibition ([1]; at 50.0 µM) was 53.4%. The growth inhibition [2, 7] was 2%, the growth inhibition [2, 8] was 94% (active) and the growth inhibition ([2]; at 50.0 µM) was 6.2%. For the same compound, the growth inhibition [3, 7] was 8%, the growth inhibition [3, 8] was 97% (active) and the growth inhibition ([3]; at 50.0 µM) was -4.5%. The growth inhibition [4, 7] was 1%, the growth inhibition [4, 8] was 95% (active) and the growth inhibition ([4]; at 50.0 µM) was -22.4%. The growth inhibition [5, 7] was 21%, the growth inhibition [5, 8] was 97% (active) and the growth inhibition ([5]; at 50.0 µM) was -2.75%. The growth inhibition [6, 7] was 8%, the growth inhibition [6, 8] was 97% (active) and the growth inhibition ([6]; at 50.0 µM) was -6.25%.

For CCOC(=O)/C(=C\c1cccc(C(F)(F)F)c1)P(=O)(OCC)OCC, the growth inhibition [1, 7] was 31%, the growth inhibition [1, 8] was 50% and the growth inhibition ([1]; at 50.0 µM) was 75.7% (active). The growth inhibition [2, 7] was -8%, the growth inhibition [2, 8] was 74% (active) and the growth inhibition ([2]; at 50.0 µM) was 79% (active). For the same compound, the growth inhibition [3, 7] was 3%, the growth inhibition [3, 8] was 55% and the growth inhibition ([3]; at 50.0 µM) was 68.1%. The growth inhibition [4, 7] was 26%, the growth inhibition [4, 8] was 40% and the growth inhibition ([4]; at 50.0 µM) was 42.1%. The growth inhibition [5, 7] was 27%, the growth inhibition [5, 8] was 85% (active) and the growth inhibition ([5]; at 50.0 µM) was 71.8% (active). The growth inhibition [6, 7] was 13%, the growth inhibition [6, 8] was 82% (active) and the growth inhibition ([6]; at 50.0 µM) was 52.2%.

With CC(=O)Nc1[c-]cccc1.CC(=O)Nc1[c-]cccc1.CC(=O)O.CC(=O)O.[Pd].[Pd] the growth inhibition [1, 7] was 2%, the growth inhibition [1, 8] was 31% and the growth inhibition ([1]; at 50.0 µM) was 79.8% (active). For the same compound, the growth inhibition [2, 7] was -1%, the growth inhibition [2, 8] was 51% and the growth inhibition ([2]; at 50.0 µM) was 87.2% (active). For the same compound, the growth inhibition [3, 7] was 17%, the growth inhibition [3, 8] was 89% (active) and the growth inhibition ([3]; at 50.0 µM) was 92.5% (active). For the same compound, the growth inhibition [4, 7] was -7%, the growth inhibition [4, 8] was 25% and the growth inhibition ([4]; at 50.0 µM) was 45.1%. For the same compound, the growth inhibition [5, 7] was -4%, the growth inhibition [5, 8] was 31% and the growth inhibition ([5]; at 50.0 µM) was 58.7%. For the same compound, the growth inhibition [6, 7] was -1%, the growth inhibition [6, 8] was 55% and the growth inhibition ([6]; at 50.0 µM) was 95.8% (active).

With C=CC(c1ccccc1)[C@@]1(OC(C)=O)C(=O)C(=O)OC1C1COC(C)(C)O1 (stereo not given in full) the growth inhibition [1, 7] was 62%, the growth inhibition [1, 8] was 98% (active) and the growth inhibition ([1]; at 50.0 µM) was 86.3% (active). For the same compound, the growth inhibition [2, 7] was 75% (active), the growth inhibition [2, 8] was 98% (active) and the growth inhibition ([2]; at 50.0 µM) was 77.7% (active). For the same compound, the growth inhibition [3, 7] was 65%, the growth inhibition [3, 8] was 100% (active) and the growth inhibition ([3]; at 50.0 µM) was 88.3% (active). The growth inhibition [4, 7] was 30%, the growth inhibition [4, 8] was 94% (active) and the growth inhibition ([4]; at 50.0 µM) was 86.9% (active). The growth inhibition [5, 7] was 84% (active), the growth inhibition [5, 8] was 100% (active) and the growth inhibition ([5]; at 50.0 µM) was 85.1% (active). The growth inhibition [6, 7] was 81% (active), the growth inhibition [6, 8] was 98% (active) and the growth inhibition ([6]; at 50.0 µM) was 90.4% (active).

With CC(CN1CCCCCCC1)C(c1ccccc1)c1ccccc1 (stereo not given) the growth inhibition [1, 7] was 2%, the growth inhibition [1, 8] was 81% (active) and the growth inhibition ([1]; at 50.0 µM) was 66.3%. For the same compound, the growth inhibition [2, 7] was -3%, the growth inhibition [2, 8] was 76% (active) and the growth inhibition ([2]; at 50.0 µM) was 61.8%. The growth inhibition [3, 7] was 7%, the growth inhibition [3, 8] was 98% (active) and the growth inhibition ([3]; at 50.0 µM) was 94.1% (active). For the same compound, the growth inhibition [4, 7] was -5%, the growth inhibition [4, 8] was 73% (active) and the growth inhibition ([4]; at 50.0 µM) was 96.2% (active). The growth inhibition [5, 7] was -2%, the growth inhibition [5, 8] was 87% (active) and the growth inhibition ([5]; at 50.0 µM) was 98.5% (active). For the same compound, the growth inhibition [6, 7] was -3%, the growth inhibition [6, 8] was 89% (active) and the growth inhibition ([6]; at 50.0 µM) was 86.5% (active).

For Nc1nc(-c2ccccc2)c(N=Nc2c(Cl)cccc2Cl)s1, the growth inhibition [1, 7] was -2%, the growth inhibition [1, 8] was 94% (active) and the growth inhibition ([1]; at 50.0 µM) was 96.5% (active). For the same compound, the growth inhibition [2, 7] was 21%, the growth inhibition [2, 8] was 95% (active) and the growth inhibition ([2]; at 50.0 µM) was 90.3% (active). For the same compound, the growth inhibition [3, 7] was 9%, the growth inhibition [3, 8] was 94% (active) and the growth inhibition ([3]; at 50.0 µM) was 55.4%. The growth inhibition [4, 7] was 17%, the growth inhibition [4, 8] was 95% (active) and the growth inhibition ([4]; at 50.0 µM) was 87.7% (active). The growth inhibition [5, 7] was 13%, the growth inhibition [5, 8] was 94% (active) and the growth inhibition ([5]; at 50.0 µM) was 91% (active). The growth inhibition [6, 7] was 17%, the growth inhibition [6, 8] was 94% (active) and the growth inhibition ([6]; at 50.0 µM) was 96.8% (active).
